Records with an inconclusive call do not appear. The source made the active and inactive calls. The call rests on the fitted dose curve; in most records, active means well fitted inhibition curve with a large enough effect; inconclusive means small, poorly fitted or top-dose-only effect; inactive means no such curve, though single readings can be large or run the other way.
assay: qHTS Screen of the MIPE 4.0 Collection Against Ewings Sarcoma (RDES) (AID 1259252); settings: RD-ES Ewing sarcoma viability, CellTiter-Glo, 48 h; series mostly up to 45.8 µM; further: nearly all actives have a fitted effect of over 35% in size
Excerpt: There is a large unmet medical need for treatments for Ewing sarcoma, a pediatric sarcoma. We sought to identify compounds that inhibited Ewing sarcoma cells in vitro with the goal to then test promising drugs in two drug combinations in vitro to look for synergistic drug combinations. Promising combinations would then proceed to additional validation, including in vivo testing.
Using the NCATS developed oncology compound library called the Mechanism of Interrogation Plate (MIPE), four Ewing sarcoma cell lines were evaluated (TC32, TC71, RDES, EW8). Compounds, in a 12-point titration series, were incubated with cells for 48 hours and the read out was cell viability (CellTiter-Glo from Promega). These initial experiments were used to select appropriate concentrations of each single agent for subsequent two-drug matrix combinations such that the concentrations in the matrices would span both activity and non-activity.
Cells, in the log phase of growth, were seeded in 5 uL of RPMI plus 5% FBS, […] L-glutamine, 100 U/ml penicillin and 100 ug/ml streptomycin into 1536-well solid-bottom white tissue culture treated Greiner Bio One Plates (789173-F) using a MultiDrop Combi (Thermofisher Scientific) dispenser and a small sterile cassette. One column was media alone to be used as a :"no cells" control. The plates were then covered with sterilized stainless steel gasketed lids from Kalypsys. After allowing cells to attach for 4 hours, 23 nL of test compound or control (negative control DMSO and positive control 9.2 uM Bortezomib-final) were added from a 1536-well polypropylene compound source plate to each well using a 1536 head pin tool from Kalypsys. Cells were then incubated for 48 hours at 37C, 95% relative humidity and 5% CO2. After 48 hours, plates were removed from the incubator and 3 uL of CellTiter-Glo (Promega) was added using an Aurora Flying Reagent Dispenser Bioraptor. Plates were incubated at room temperature for 10 minutes prior to reading the luminescence on the Viewlux (PerkinElmer). The relative luciferase units are used to calculate the percent activity using the activity of DMSO in the cells and no cells columns for normalization of no inhibition and full inhibition respectively.
Potency means the concentration at half of the fitted maximal effect.

SMILES | Potency
C[C@](O)(COc1ccc(C#N)cc1)C(=O)Nc1ccc(C#N)c(C(F)(F)F)c1 | inactive
COc1cc2cc(c1Cl)N(C)C(=O)C[C@H](OC(=O)C(C)C)[C@]1(C)O[C@H]1[C@H](C)[C@@H]1C[C@@](O)(NC(=O)O1)[C@H](OC)C=CC=C(C)C2 | inactive
O=[N+]([O-])c1ncc[nH]1 | inactive
C#C[C@]1(O)C=C[C@@H]2[C@@H]3CCC4=CC(=O)CC[C@@H]4[C@H]3CC[C@@]21CC | inactive
Cc1c(N)nc([C@H](CC(N)=O)NC[C@@H](N)C(N)=O)nc1C(=O)N[C@H](C(=O)N[C@@H](C)[C@H](O)[C@@H](C)C(=O)N[C@@H](C(=O)NCCc1nc(-c2nc(C(=O)NCCC[S+](C)C)cs2)cs1)[C@@H](C)O)C(O[C@H]1O[C@H](CO)[C@H](O)[C@@H](O)[C@@H]1O[C@H]1O[C@H](CO)[C@@H](O)[C@H](OC(N)=O)[C@H]1O)c1cnc[nH]1 (stereo not given in full) | 1.05 µM (active)
CC(=O)Nc1ccc(OC[C@](C)(O)C(=O)Nc2ccc([N+](=O)[O-])c(C(F)(F)F)c2)cc1 | inactive
C#CC1(O)CCC2C3CCC4=CC(=O)CCC4(C)C3CCC21C (stereo not given) | inactive
O=S(=O)(F)Cc1ccccc1 | 0.0418 µM (active)
O=c1cccc2n1CC1CNC[C@H]2C1 | inactive
C1=C2CCCN[C@H]2[C@@H]2C[C@H]1[C@@H]1CCCCN1C2 | inactive
CO[C@H]1CCC(O[C@H]2C[C@H]([C@]3(C)CC[C@]4(C[C@H](O)[C@@H](C)[C@@H]([C@@H](C)C=C(C)C(=O)[C@H](C)C[C@H](C)C(=O)O)O4)O3)O[C@]3(O[C@@H]([C@H]4O[C@@](O)(CO)[C@H](C)C[C@H]4C)C[C@H]3C)[C@H]2C)O[C@H]1C (stereo not given in full) | 0.418 µM (active)
COC1=CC(C)=C[C@@H](C)[C@@H](O)[C@@H](C)CC(C)=CC=C[C@H](OC)[C@H]([C@@H](C)[C@@H](O)[C@H](C)[C@@]2(O)C[C@@H](O)[C@H](C)[C@@H](C(C)C)O2)OC1=O | 0.0059 µM (active)
C[C@@H]1O[C@@H](O[C@@H]2C=C3CC[C@@H]4[C@@H](CC[C@]5(C)[C@H](c6ccc(=O)oc6)CC[C@@]45O)[C@@]3(C)CC2)[C@H](O)[C@H](O)[C@H]1O | 0.0418 µM (active)
CC(C)(O)C(=O)Nc1ccc([N+](=O)[O-])c(C(F)(F)F)c1 | 14.8 µM (active)
COCC1(CO)C(=O)C2CCN1CC2 (stereo not given) | 2.09 µM (active)
COc1ccc2c(c[n+](C)c3c4cc5c(cc4ccc23)OCO5)c1OC | 4.69 µM (active)
Cc1nc(-c2ccc(-c3ccc(C(=O)N4CCc5cc6c(cc54)C4(CCN(C)CC4)CO6)cc3)c(C)c2)no1 | inactive
CC[C@@]1(O)C(=O)OCc2c1cc1n(c2=O)Cc2cc3ccccc3nc2-1 | 0.0132 µM (active)
CCOP(=O)(OCC)C(C)NC(=O)N(CCCl)N=O (stereo not given) | inactive
CC[C@@H](C(N)=O)N1CCCC1=O | inactive

SMILES | Potency
CC(=Cc1csc(C)n1)[C@@H]1C[C@H]2O[C@@H]2CCC[C@H](C)[C@@H](O)[C@@H](C)C(=O)C(C)(C)[C@@H](O)CC(=O)O1 | inactive
C[C@H]1CCCC=CC2C[C@H](O)C[C@@H]2[C@H](O)C=CC(=O)O1 (stereo not given in full) | inactive
NC1=NC(=O)N2CC12 (stereo not given) | inactive
CC(=CCCC1=CCC(C2=CC(=O)OC2O)OC1O)CCC1=C(C)CCCC1(C)C (stereo not given) | 18.7 µM (active)
O=C(N[C@H]1CN2CCC1CC2)c1ccc(Cl)cc1 | 8.33 µM (active)
COc1cc([C@@H]2c3cc4c(cc3[C@@H](O)C3COC(=O)C32)OCO4)cc(OC)c1O (stereo not given in full) | 0.0235 µM (active)
CCNC(=O)CC1N=C(c2ccc(Cl)cc2)c2cc(OC)ccc2-n2c(C)nnc21 (stereo not given) | 13.2 µM (active)
CCCCCC[C@H]1C(=O)O[C@H](C)[C@H](NC(=O)c2cccc(NC=O)c2O)C(=O)O[C@@H](C)[C@@H]1OC(=O)CC(C)C | 0.0418 µM (active)
CC=C(C)C(=O)O[C@H]1C(C)=C2[C@@H]3OC(=O)[C@@](C)(O)[C@@]3(O)[C@@H](OC(=O)CCC)C[C@](C)(OC(C)=O)[C@@H]2[C@@H]1OC(=O)CCCCCCC | 0.148 µM (active)
Cc1ccccc1-n1c(Cn2ncc3c(N)ncnc32)nc2cccc(C)c2c1=O | 10.5 µM (active)
CC(=O)OCC1=C(C(=O)O)N2C(=O)[C@@H](N)[C@@H]2SC1 | inactive
C=CCON=C(C[C@H]1O[C@@H]2O[C@]3(C)CC[C@@H]4[C@H](C)CC[C@@H]([C@H]1C)[C@@]24OO3)[C@H]1O[C@@H]2O[C@]3(C)CC[C@H]4[C@H](C)CC[C@@H]([C@@H]1C)[C@@]24OO3 | 0.469 µM (active)
COc1cccc2c1[C@]13CCN(CC4CC4)[C@H](C2)[C@]1(OC)CCC(=O)C3 | inactive
O=C(Nc1ccncc1)C(=O)c1cn(Cc2ccc(Cl)cc2)c2ccccc12 | 0.0935 µM (active)
O=c1[nH]c2ccccc2n1C1CCN(Cc2ccc(-c3[nH]c4cc5ncnc5cc4nc3-c3ccccc3)cc2)CC1 | 23.5 µM (active)
C[C@]12CC[C@H](O)CC1=CC[C@H]1[C@H]3CCC(=O)[C@@]3(C)CC[C@@H]12 | 4.18 µM (active)
CN[C@@H]1Cc2cccc3[nH]c(=O)n(c23)C1 | inactive
CC(C)N[C@@H]1CCn2c(=O)[nH]c3cccc(c32)[C@@H]1O | 1.18 µM (active)
O=C1CCC[C@@H]2[C@H]3CCCN4CCC[C@@H](CN12)[C@@H]34 | inactive
C[C@@H]1CC[C@H]2[C@@H](C)C(=O)O[C@@H]3O[C@@]4(C)CC[C@H]1[C@]32OO4 | 18.7 µM (active)
